Test results from the supplement of paper PMC10981050.
“And” between values parts separate entries of the source, which are not always exact repeats. Equal entries are not always repeated. Structures can show the parent of a compound that is named as a salt.

What was measured:
Test in all cases: cell viability relative to vehicle control; higher = less cytotoxic
Conditions in all cases: 10 µM
K562 = test system: K562
How it was run: (§1)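 Mutant clones made by CRISPR editing and their isogenic wild-type counterparts, from four leukaemia lines, were exposed to a single 10 µM dose of each library compound for 48 h. The supernatant was then removed and CellTiter-Glo luminescence was read. Viability was reported as percent of the on-plate vehicle control.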

MARIMO = test system: MARIMO
How it was run: as §1

MOLM14 = test system: MOLM14
How it was run: as §1

OCI-AML2 = test system: OCI-AML2
How it was run: as §1

Row | Compound | cell viability (K562; SRSF2 genotype: SRSF2 P95H/wt) | cell viability (K562; SRSF2 genotype: SRSF2 wt/wt) | cell viability (MARIMO; SRSF2 genotype: SRSF2 P95H/wt) | cell viability (MARIMO; SRSF2 genotype: SRSF2 wt/wt) | cell viability (MOLM14; SRSF2 genotype: SRSF2 P95H/wt) | cell viability (MOLM14; SRSF2 genotype: SRSF2 wt/wt) | cell viability (OCI-AML2; SRSF2 genotype: P95H/wt) | cell viability (OCI-AML2; SRSF2 genotype: wt/wt)
1 | COCCNc1cc(NC(=O)N2CCCc3cc(CN4CCN(C)CC4=O)c(C=O)nc32)ncc1C#N | 94% and 103% | 89.4% | 96.9% | 106% | 100% | 98.2% | 112% | 109%
2 | CC(C)(O)CNc1nc(Nc2ccnc(C(F)(F)F)c2)nc(-c2cccc(C(F)(F)F)n2)n1 [AG-221 (Enasidenib)] | 102% and 103% | 103% | 93.1% | 99.8% | 97.8% | 110% | 84.6% | 89.4%
3 | COc1cc2c(cc1OC)CC(=O)N(CCCN(C)C[C@H]1Cc3cc(OC)c(OC)cc31)CC2 [Ivabradine HCl (Procoralan)] | 97.8% and 97.4% | 93.7% | 97.4% | 109% | 99.6% | 106% | 95.8% | 107%
4 | Cc1cccc2c3c(ccc12)C1=C(C(=O)C3=O)[C@@H](C)CO1 [Dihydrotanshinone I] | 3.54% and 3.11% | 2.64% | 7.76% | 7.12% | 0.56% | 0.4% | 0.43% | 2.86%
5 | O=C1C(=Cc2cccnc2)C(=O)c2ccccc21 | 110% and 102% | 116% | 94.2% | 102% | 89% | 99.4% | 102% | 102%
6 | NS(=O)(=O)c1cc2c(cc1Cl)N=CNS2(=O)=O [Chlorothiazide] | 100% and 94% | 94.5% | 98% | 105% | 102% | 97.8% | 93.7% | 109%
7 | CC(=O)O[C@H]1C(=O)[C@@]2(C)[C@H]([C@H](OC(=O)c3ccccc3)[C@]3(O)C[C@H](OC(=O)[C@H](O)[C@@H](NC(=O)c4ccccc4)c4ccccc4)C(C)=C1C3(C)C)[C@]1(OC(C)=O)CO[C@@H]1C[C@@H]2O [7-Epitaxol] | 19.6% and 30.7% | 26.1% | 7.11% | 4.44% | 8% | 2.61% | 6.19% | 12.1%
8 | CCc1cncnc1N1CCN(Cc2nc3ccc(C(F)(F)F)cc3[nH]2)CC1 | 72.3% and 72.8% | 73.1% | 66.4% | 47.9% | 57.4% | 66.5% | 32.3% | 43.3%
9 | CCC1(c2c[nH]cn2)Cc2ccccc2C1 [Atipamezole hydrochloride] | 90.5% and 99.4% | 104% | 92.4% | 99.1% | 96.2% | 99.7% | 98.5% | 95.2%
10 | CC(=O)CCC=C(C)CCC=C(C)CCC=C(C)CCC=C(C)C [Teprenone] | 94.5% and 91.8% | 92.9% | 80.2% | 95.6% | 86.8% | 96.5% | 77.7% | 84.9%
11 | CC(CNC(=O)c1cccnc1)NC(=O)c1cccnc1 (stereo not drawn) [Nicaraven] | 100% and 95.4% | 107% | 106% | 108% | 101% | 104% | 101% | 98.4%
12 | Cc1cc(Nc2ncnc3ccc(-c4ccc(CNCCS(C)(=O)=O)o4)cc23)ccc1Oc1ccn2ncnc2c1 [HER2 Inhibitor 1] | 96.3% and 102% | 105% | 107% | 108% | 93% | 101% | 95.7% | 89.6%
13 | Cn1cc(-c2ccc3nnc(C(F)(F)c4ccc5ncccc5c4)n3n2)cn1 | 94.1% and 97.8% | 98.8% | 102% | 105% | 96% | 99.2% | 86.9% | 89.6%
14 | CC1=CCC(=C(C)C)C(=O)CC(C)=CCC1 [Germacrone] | 110% and 109% | 111% | 107% | 103% | 110% | 106% | 95.1% | 101%
15 | CC(=O)O/N=C1\C(=O)N(Cc2cc(Cl)ccc2Cl)c2ccc(Cl)cc21 | 92% and 94.5% | 85.1% | 15.6% | 91.5% | 30.4% | 90.7% | 1.27% | 9.59%
16 | C/C(=C(/CCOC(=O)c1ccccc1)SC(=O)c1ccccc1)N(C=O)Cc1cnc(C)nc1N [Dibenzoyl Thiamine] | 103% | 107% | 96.5% | 94% | 90.8% | 102% | 99.1% | 109%
17 | COc1ccc(-c2cc(=O)c3c(O)c(OC)c(O)cc3o2)cc1OC [Eupatilin] | 101% and 99.5% | 97% | 92.3% | 98.2% | 48.7% | 60.2% | 69.4% | 71.2%
18 | C=CC(=O)Nc1cc(Nc2nccc(-c3c[nH]c4ccccc34)n2)c(OC)cc1N(C)CCN(C)C | 12.6% and 20.8% | 24% | 6.47% | 9.15% | 0.38% | 0.41% | 0.35% | 0.67%
19 | N=C(NCCCCCCNC(=N)NC(=N)Nc1ccc(Cl)cc1)NC(=N)Nc1ccc(Cl)cc1 [Chlorhexidine] | 14.9% and 12% | 23% | 39.3% | 34.6% | 5.12% | 4.9% | 2.08% | 6.07%
20 | C[C@]12C=CC(=O)C=C1CC[C@H]1[C@@H]3C[C@@H](O)[C@](O)(C(=O)CO)[C@@]3(C)C[C@H](O)[C@@]12F [Triamcinolone (Aristocort)] | 107% | 106% | 100% | 108% | 107% | 98.3% | 110% | 122%
21 | COc1ccc(-c2oc3c(CC=C(C)C)c(O[C@@H]4O[C@H](CO)[C@@H](O)[C@H](O)[C@H]4O)cc(O)c3c(=O)c2O[C@@H]2O[C@@H](C)[C@H](O)[C@@H](O)[C@H]2O[C@@H]2OC[C@@H](O)[C@H](O)[C@H]2O)cc1 [Epmedin B] | 103% and 99.7% | 102% | 105% | 93% | 110% | 102% | 103% | 99.5%

Row | Compound | cell viability (K562; SRSF2 genotype: SRSF2 P95H/wt) | cell viability (K562; SRSF2 genotype: SRSF2 wt/wt) | cell viability (MARIMO; SRSF2 genotype: SRSF2 P95H/wt) | cell viability (MARIMO; SRSF2 genotype: SRSF2 wt/wt) | cell viability (MOLM14; SRSF2 genotype: SRSF2 P95H/wt) | cell viability (MOLM14; SRSF2 genotype: SRSF2 wt/wt) | cell viability (OCI-AML2; SRSF2 genotype: P95H/wt) | cell viability (OCI-AML2; SRSF2 genotype: wt/wt)
22 | O=C([O-])[O-].[Li+].[Li+] [Lithium carbonate] | 111% and 113% | 108% | 99.6% | 112% | 105% | 108% | 117% | 96.9%
23 | CC(/C=C/C=C(\C)C(=O)O[C@@H]1O[C@H](CO)[C@@H](O)[C@H](O)[C@H]1O)=C\C=C\C=C(C)\C=C\C=C(/C)C(=O)O[C@@H]1O[C@H](CO[C@@H]2O[C@H](CO)[C@@H](O)[C@H](O)[C@H]2O)[C@@H](O)[C@H](O)[C@H]1O [Crocin II] | 109% and 106% | 99.8% | 104% | 110% | 87.5% | 104% | 97.4% | 106%
24 | O=C(Nc1ccc(Cl)cc1)C1CCCN(C(=O)c2cccc(-c3ccco3)c2)C1 (stereo not drawn) | 67.5% and 80.2% | 71.6% | 52.6% | 39.4% | 64.4% | 77.1% | 29% | 43%
25 | CCn1c(=O)c2c(nc(/C=C/c3ccc(OC)c(OC)c3)n2C)n(CC)c1=O [Istradefylline (KW-6002)] | 90.7% and 83.8% | 85.1% | 81.1% | 95.3% | 96.5% | 97.6% | 117% | 92.4%
26 | C[C@@H]1CC[C@@]2(OC1)O[C@H]1C[C@H]3[C@@H]4CC=C5C[C@@H](O[C@@H]6O[C@H](CO)[C@@H](O[C@@H]7O[C@@H](C)[C@H](O[C@@H]8O[C@@H](C)[C@H](O)[C@@H](O)[C@H]8O)[C@@H](O)[C@H]7O)[C@H](O)[C@H]6O[C@@H]6O[C@@H](C)[C@H](O)[C@@H](O)[C@H]6O)CC[C@]5(C)[C@H]4CC[C@]3(C)[C@@]1(O)[C@@H]2C [Chonglou Saponin VII] | 0.5% and 0.49% | 0.46% | 0.43% | 0.55% | 0.44% | 0.46% | 0.37% | 0.47%
27 | CCN(CC)CCCCNc1ncc2cc(-c3cc(OC)cc(OC)c3)c(NC(=O)NC(C)(C)C)nc2n1 | 46.4% and 47.9% | 49.4% | 54.2% | 51.9% | 48.3% | 47.7% | 38.1% | 40.1%
28 | C=CC(=O)Nc1cc2c(Nc3ccc(F)c(Cl)c3)ncnc2cc1OCCCN1CCOCC1 [CI-1033 (Canertinib)] | 66.7% and 78.1% | 61.7% | 52% | 61.5% | 12.8% | 15.9% | 27.6% | 31.4%
29 | Cn1c(=O)cc(N2CCC[C@@H](N)C2)n(Cc2ccccc2C#N)c1=O | 96.9% and 97.8% | 88.7% | 94% | 97.1% | 91.3% | 98.3% | 98% | 101%
30 | Cc1cc(N2CCOCC2)cc2[nH]c(-c3c(NCC(O)c4cccc(Cl)c4)cc[nH]c3=O)nc12 (stereo not drawn) | 46.4% and 36.7% | 52.1% | 33.2% | 31% | 5.77% | 9.63% | 7.45% | 18%
31 | CC1=C(CC(=O)O)c2cc(F)ccc2/C1=C\c1ccc([S+](C)[O-])cc1 (stereo not drawn) [Sulindac (Clinoril)] | 109% and 99.8% | 96.8% | 88.6% | 112% | 92.5% | 100% | 94.2% | 102%
32 | CCNC(=O)Nc1ccc(-c2nc3c(c(N4CCOC[C@@H]4C)n2)CCN(C2COC2)C3)cc1 | 40.5% and 42.9% | 39.5% | 61.5% | 53.6% | 37.4% | 28.8% | 36.3% | 33.7%
33 | CC(=O)OCC1=C(C(=O)O)N2C(=O)[C@@H](NC(=O)Cc3cccs3)[C@H]2SC1 [Cephalothin] | 94.9% and 98.7% | 96.1% | 95.8% | 100% | 94.7% | 101% | 95.1% | 104%
34 | Cc1ccnc2c1NC(=O)c1cccnc1N2C1CC1 [Nevirapine (Viramune)] | 101% and 89.6% | 95.5% | 93.3% | 99.3% | 89.9% | 0.15% | 91.6% | 104%
35 | COc1cc(CCC(=O)CC(=O)CCc2ccc(O)c(OC)c2)ccc1O [Tetrahydrocurcumin] | 94.1% and 90.6% | 89.2% | 90.2% | 88.7% | 92.8% | 94.5% | 85.8% | 97.3%
36 | Cc1cc(C)nc(NS(=O)(=O)c2ccc(NC(=S)NC(=O)COc3ccc(Br)cc3Cl)cc2)n1 | 91.4% and 83.1% | 85.5% | 82.3% | 90.7% | 83.5% | 91.1% | 88.6% | 84.6%
37 | CC(=O)[C@H]1CC[C@H]2[C@@H]3CC=C4C[C@@H](O)CC[C@]4(C)[C@H]3CC[C@]12C [Pregnenolone] | 103% and 108% | 107% | 103% | 105% | 101% | 105% | 100% | 107%
38 | CS(=O)(=O)c1ccc([C@@H](O)[C@@H](CO)NC(=O)C(Cl)Cl)cc1 [Thiamphenicol (Thiophenicol)] | 86.1% and 88.3% | 87.7% | 103% | 101% | 98.5% | 96.8% | 97.3% | 91.2%
39 | O=C1O[C@H]2[C@@H]3OC(=O)c4cc(O)c(O)c(O)c4-c4c(cc(O)c(O)c4O)C(=O)OC[C@H]2O[C@@H](OC(=O)c2cc(O)c(O)c(O)c2)[C@@H]3OC(=O)c2cc(O)c(O)c3c2[C@@H]2C1=CC(=O)[C@](O)(O3)C2(O)O [Geraniin] | 94.9% and 95.9% | 103% | 97.3% | 86% | 106% | 97.7% | 96.1% | 92.1%
40 | O=C(O)Cc1ccccc1Nc1c(Cl)cccc1Cl [Diclofenac Sodium] | 94.9% and 97.8% | 102% | 103% | 110% | 108% | 100% | 91.1% | 102%
41 | CNC1CCCN(c2c(F)cc3c(=O)c(C(=O)O)cn(C4CC4)c3c2OC)C1 (stereo not drawn) [Balofloxacin] | 104% and 108% | 105% | 107% | 105% | 107% | 109% | 106% | 94.3%
